This is a sample that favours compounds with a hit; in the whole collection about 10% have one here.
Lamin A splicing = modulators of lamin A splicing | HeLa LMNA splicing GFP/RFP minigene ratio, 48 h | Potency, µM (doses to about 46.1 µM), usual class: inhibitors | 200,000 tested, 0.01% active; active = well fitted inhibition curve with a large enough effect in the signal ratio, with a control signal flat, not every such curve was filed as active; inconclusive = small, poorly fitted or top-dose-only effect, or effect the other way, or a change in a side signal; the % refers to the signal ratio
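Read-out is the ratio of GFP to DsRed2 object intensity, acquired by 488 nm laser-scanning cytometry on HeLa lamin A-EGFP minigene reporter cells. Compound incubation 48 hrs at 37 °C in Opti-MEM with 2% FBS; DMSO 0.5% final.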
PNC inhibitor = blocks assembly of the perinucleolar compartment; PC3M PTB-GFP, PNC prevalence imaging, 16 h; active compounds read low; activity change (PNC), negative = inhibition, % at 10 µM; 140,000 tested, 3.1% active; AID 2417;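 active = readout at or below -70, meaning at least 70% loss of cells showing the perinucleolar compartment, a nuclear body marking cancer cells; inconclusive = readout between -30 and a set limit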
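Compounds are pinned in duplicate onto adhered PC3M cells stably expressing GFP-tagged PTB and incubated 16 h at 37 C. Cells are then fixed, nuclei stained with Hoechst, and PNC-positive cells counted.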
KinaseGlo FLuc = blocks Kinase-Glo luciferase, a counter-screen artifact; Q27757; Kinase-Glo luciferase, ATP luminescence, 8 min; Potency, µM (highest dose often 38.3 µM), most hits filed as inhibitors; 200,000 tested, 0.28% active; AID 1379; active = well fitted inhibition curve with a large enough effect; inconclusive = small, poorly fitted or top-dose-only effect; also: nearly all actives have a fitted effect of over 60% in size
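Kinase-Glo luciferase light output from ATP and luciferin was measured with 10 uM ATP, within the enzyme's linear range. Buffer: 50 mM imidazole pH 7.2, 50 mM KCl, 7 mM MgCl2, 0.01% Tween 20, 0.05% BSA; luminescence read after 8 min at ambient temperature.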
ALDH1A1 inh = inhibitors of human aldehyde dehydrogenase 1A1; Purified ALDH1A1, NADH fluorescence, propionaldehyde substrate; Potency, µM (top dose mostly 75.3 µM), usual class: inhibitors; 220,000 tested, 7.3% active
HPGD block = inhibitors of human 15-hydroxyprostaglandin dehydrogenase (HPGD). P15428. 150,000 tested, 4.3% active. purified HPGD, NADH fluorescence kinetic, PGE2 substrate. AID 894. Potency, µM, hits mostly inhibitors
Target sequence (P15428 whole entry, looked up): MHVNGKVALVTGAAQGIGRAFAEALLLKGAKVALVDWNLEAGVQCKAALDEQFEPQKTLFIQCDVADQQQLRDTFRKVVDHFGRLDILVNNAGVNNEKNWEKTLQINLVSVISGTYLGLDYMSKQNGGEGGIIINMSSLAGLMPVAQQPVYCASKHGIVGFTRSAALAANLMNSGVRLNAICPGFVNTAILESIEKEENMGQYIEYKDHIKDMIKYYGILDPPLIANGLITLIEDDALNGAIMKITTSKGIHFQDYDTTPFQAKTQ
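NADH formation kinetics: reaction with 30 uM PGE2 and 1 mM NAD+ (final), 20 nM enzyme, Tris-HCl pH 8 with Tween 20, after 15 min compound preincubation at room temperature. Fluorescence change, last versus first of five reads.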
Numbers stand for hits; - = inactive; ? = inconclusive; . = not tested or not shown; [ ] = remark or other dose. Unless noted, calls follow the shape of the dose curve; as a rule, active = well fitted inhibition curve with a large enough effect (not every such curve was filed as active); inconclusive = small, poorly fitted or top-dose-only effect, or another doubt; inactive = no such curve, though single readings can be large or run the other way.

SMILES	Lamin A splicing	PNC inhibitor	KinaseGlo FLuc	ALDH1A1 inh	HPGD block
COC(=O)C1=C(N)Oc2cc(C)n(Cc3cccnc3)c(=O)c2C1c1ccccc1OC (centres undefined)	-	-86	-	?	-
Cc1c(CCOC(=O)C23CC4CC(CC(C4)C2)C3)sc[n+]1CC#N	.	.	.	12.6µM	.
CCN(CC)S(=O)(=O)c1ccc2c(c1)c(=O)c(C(=O)NCCCN(C)c1ccccc1)cn2C	-	-	-	-	-
O=C(NNc1c2ccccc2nc2ccccc12)c1ccc(O)cc1O	-	?	-	-	-
Cc1ccc(C)c(C(=O)COc2ccc(C)nc2[N+](=O)[O-])c1	?	?	-	1.58µM	-
CCOc1ccc(C(=O)Nc2ccc(-c3nc4ccccc4s3)c(C)c2)cc1OCC	-	.	.	.	.
CC(SC#N)C(=O)C12CC3CC(CC(C3)C1)C2 (centres undefined)	.	.	-	8.9µM	.
C=CCSC1=NC(=O)/C(=C/c2cccs2)S1	?	-	-	?	32µM
CCOc1cc(/C=C2\SC(=S)N(Nc3ccccc3)C2=O)ccc1O	-	-	-	11µM	-
O=C(O)CCCC(=O)Nc1ccc(Br)cc1	-	-100	-	-	-
CC1=Nc2ccccc2N=C(NC(=O)CSc2nnnn2-c2ccccc2)C1c1ccccc1 (centres undefined)	?	?	-	4.5µM	-
Cc1c(CC(C)(C)C(=O)O)n(Cc2ccc(Cl)cc2)c2ccc(F)cc12	.	.	-	-	?
CCOC(=O)c1c(Nc2nc(C)c(C(=O)NC)s2)sc(C)c1C	-	-81.8	-	-	-
CC(=O)C1=C(O)C(=O)N(Cc2ccco2)C1c1ccccc1F (centres undefined)	.	.	-	10µM	.
C(=N\N1CCN(c2ccccn2)CC1)/c1ccco1	.	.	-	18µM	.
Cc1cc(=O)[nH]c2cc3oc4ccccc4c3cc12	.	.	-[7.66 µM]	-[13.5 µM]	-
CC(=O)c1c(N2CCOCC2)nc(=S)n(-c2ccccc2)c1C	-	?	-	-	-
O=C(Nc1nnc(SCC(=O)N2CCCCC2)s1)C1CCCCC1	-	-	-	?	14µM
CC(=O)Nc1cccc(NC(=O)CSc2nc(C)c(C)c(C)c2C#N)c1	-	-	-	10µM	?
COc1cc(/C=N/NC(=O)c2sc(N)c(C#N)c2C)cc(Br)c1O	?	-	-	12.6µM	-
O=S(=O)(O)c1cc(N=Nc2cccc3ccccc23)c(O)c2ncccc12	.	.	-[7.66 µM]	-[13.5 µM]	?
COc1ccc(C(=O)NCc2cn3c(C)csc3n2)cc1OC	-	-100	-	-	-
CC(/C=C/c1ccccc1)=N/NC(=O)c1cccc(Br)c1	-	.	-	-	.
O=C1[C@H]2[C@H]3[C@H](O)[C@H](O)C/C(=N/OCc4ccccc4)[C@@H]3CC[C@@H]2C(=O)N1C[C@@H]1CCCO1	.	.	.	-[13.5 µM]	.
O=C(COc1ccc(Cl)cc1Cl)NC(=S)Nc1ccccc1C(=O)O	.	.	-	?	.
SMILES	Lamin A splicing	PNC inhibitor	KinaseGlo FLuc	ALDH1A1 inh	HPGD block
CCCCCNC(=O)c1ccc2c(=O)n(CCCOCC)c(=S)[nH]c2c1	.	.	-	-	.
CCONc1ncnc2nonc12	-	-	-	-	-
NC(=S)NNC(=S)Nc1ccccc1	?	.	-	22µM	.
O=c1c2nnn(Cc3ccccc3)c2ncn1C/C=C/c1ccccc1	-	-	-	-	14µM
COc1cccc(-c2nc(SCc3cc(=O)c4ccc(C)c(C)c4[nH]3)n[nH]2)c1	-	.	.	.	.
COc1ccccc1NC(=S)NNC(=O)c1ccncc1	-	.	-	-	.
CN(C)S(=O)(=O)c1cc(NC(=O)CN2CCc3ccccc32)ccc1Cl	.	.	.	1.6µM	.
CCOC(=O)c1[nH]c(C)c(C(=O)c2cc(F)ccc2F)c1C	?	-95	-	-	?
CNC(=O)C1CCC(Cn2c(=O)c3sccc3n(CC(=O)NCc3ccc(C)cc3)c2=O)CC1 (centres undefined)	-	.	.	.	.
C=CC(C)(O)CC1[C@@]2(C)CCCC(C)(C)C2CC[C@]1(C)O (some centres undefined)	.	.	-	-	-
CCN(CC)C(=O)CSc1nc(C)cc(C)c1C#N	-	.	-	?	.
CCOC(=O)CN1C(=O)C(O)=C(C(C)=O)C1c1ccc(F)cc1 (centres undefined)	-	-	.	-	.
Cc1onc(-c2ccccc2Cl)c1C(=O)Nc1ccc(F)c(F)c1	?	-	-	-	-

Source: PubChem (National Center for Advancing Translational Sciences (NCATS))
